PLK1 kinase inh: human PLK1 kinase inhibitors, primary screen, biochemical, TR-FRET. Serine/threonine-protein kinase PLK1 (Homo sapiens), P53350. inhibition, % at 10 µM. 97,000 tested, 0.53% active. recombinant PLK1 kinase, TR-FRET peptide phosphorylation;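 active = inhibition of 50% or more in the single-concentration screen; inactive = inhibition below 50%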
CD11b adhes enh: enhancers of CD11b/CD18 adhesion to fibrinogen, primary screen, K562 cells, luminescence; ATPlite luminescence; activation, % at 10 µM; 93,000 tested, 0.07% active;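 active = 10 µM primary screen giving 50% or more activity, confirmed by 40% or more on retest at that dose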
Plk1 PBD FP: Plk1 polo box domain binding inhibitors, primary screen, biochemical, fluorescence polarization. inhibition, %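 (tested at about 20 µM)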. Serine/threonine-protein kinase PLK1 (Homo sapiens), P53350. AID 693, 2007. Plk1 PBD phosphopeptide binding. 97,000 tested, 0.13% active; in the data active = inhibition above about 34%, passing the limit was not always enough
Calb biofilm kill: clotrimazole potentiators killing Candida biofilms, primary screen, with clotrimazole, Alamar Blue. inhibition, % at 6 µM. 85,000 tested, 0.14% active. C. albicans biofilm + clotrimazole. AID 834, 2007;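 active = inhibition above 20%; inactive = inhibition below 20%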;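 note: preformed 24 hr biofilms exposed to compound for 48 hr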
Mac1 fbg inh: inhibitors of CD11b/CD18 adhesion to fibrinogen, primary screen, K562 cells, luminescence. ATPlite luminescence; Mn2+ added to activate the integrin. AID 1497, 2009. 93,000 tested, 0.54% active. inhibition, % at 10 µM;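 active = primary inhibition of 50% or more at 10 µM, then 40% or more on retest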
PBD redox DR: redox cycling hydrogen peroxide generation, dose response, artefact control for Plk1 PBD inhibitor project, biochemical | shares compounds with Plk1 PBD FP | redox cycling H2O2 generation, DTT, counter-screen | EC50, µM | 120 tested, under 10 active | AID 876, 2007; call rule not given here
A number is an active result; - = inactive; . = not tested or not shown. In the library only some 1.1% were active in any assay of this set; here they are far more common.

SMILES | PLK1 kinase inh | CD11b adhes enh | Plk1 PBD FP | Calb biofilm kill | Mac1 fbg inh | PBD redox DR
NC(=O)c1c(NC(=O)C2CCCO2)sc2c1CCCC2 (stereo not given) | . | - | . | . | - | .
Cc1cc(C)n(-c2cc(N3CCN(S(=O)(=O)c4ccc(Cl)cc4)CC3)ccc2[N+](=O)[O-])n1 | . | - | . | . | - | .
O=c1[nH]cc(COCc2ccccc2)c(=O)[nH]1 | - | - | 46 | - | - | -
CC1CN(C2CC(C)(C)NC(C)(C)C2)CCC1=O (stereo not given) | - | - | 53 | - | - | -
CCOC(=O)c1c2c(n(C)c1C)C(=O)C(=O)c1ccc(Br)cc1-2 | - | . | 116 | - | . | 0.61
